High-throughput results: PubChem BioAssay, National Center for Advancing Translational Sciences (NCATS)
Many of the other results were omitted from the sample, so hits are more common in it than they were.
ALOX12 inh – blocks human arachidonate 12S-lipoxygenase. P18054. purified 12hLO, xylenol orange hydroperoxide absorbance. Potency, µM (doses to about 108 µM), most hits filed as inhibitors. hit rate 1.1% among 580,000. AID 1671190
Target sequence (P18054 whole entry, looked up): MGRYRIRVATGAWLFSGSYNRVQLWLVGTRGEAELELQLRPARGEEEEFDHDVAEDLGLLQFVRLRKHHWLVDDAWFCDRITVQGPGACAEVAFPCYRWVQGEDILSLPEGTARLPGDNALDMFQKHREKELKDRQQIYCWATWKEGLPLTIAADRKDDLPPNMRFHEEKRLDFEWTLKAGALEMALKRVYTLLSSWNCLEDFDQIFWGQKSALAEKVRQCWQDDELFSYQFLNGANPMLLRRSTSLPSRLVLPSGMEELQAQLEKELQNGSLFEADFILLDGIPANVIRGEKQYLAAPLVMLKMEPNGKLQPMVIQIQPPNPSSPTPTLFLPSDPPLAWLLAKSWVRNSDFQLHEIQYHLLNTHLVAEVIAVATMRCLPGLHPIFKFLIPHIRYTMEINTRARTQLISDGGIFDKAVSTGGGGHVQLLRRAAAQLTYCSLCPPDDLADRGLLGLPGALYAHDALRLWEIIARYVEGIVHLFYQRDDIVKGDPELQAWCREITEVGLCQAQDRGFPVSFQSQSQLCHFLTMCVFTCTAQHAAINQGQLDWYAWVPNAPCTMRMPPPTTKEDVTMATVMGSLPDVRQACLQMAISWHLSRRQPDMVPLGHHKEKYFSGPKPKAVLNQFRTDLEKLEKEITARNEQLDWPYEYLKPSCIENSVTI
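Purified human 12hLO (150 nM final) in 25 mM Hepes, 0.01% Triton X-100, pH 7.0 was preincubated 15 min at room temperature with compound. Then 40 uM arachidonic acid was added, 30 min. Hydroperoxide was read by Fe-XO absorbance ratio 573/405 nm.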
GRP78 ERSR act – ER stress response induction in glioma. Potency, µM, hits mostly activators. hit rate 0.02% among 420,000. U87-MG GRP78 promoter luciferase reporter, 16 h. AID 602332; further: series mostly up to about 76 µM; nearly all actives have a fitted effect of over 35% in size
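Stably transfected U87-MG glioma cells carrying a GRP78-based luciferase sensor; 16 h compound incubation. Luminescence end-point read 10 min after Bright-Glo addition at room temperature.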
G9a inh – blocks human histone lysine methyltransferase G9a; Potency, µM (titrated, usually from 102 µM), hits mostly inhibitors; hit rate 8.8% among 350,000; Q96KQ7; G9a H3K9 monomethylation, AlphaScreen, 2 h; further: nearly all actives have a fitted effect of over 75% in size
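Step 1: enzyme (final 20 nM) with compound, 15 min RT. Step 2: substrate peptide 500 nM and SAM 20 uM, 2 h RT. Step 3: anti-H3K9me1 antibody and AlphaScreen beads, 10 min, then plate read.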
VDR inh – inhibitors of human vitamin D receptor | AID 504847 | Potency, µM, most hits filed as inhibitors | VDR-SRC2-3 peptide fluorescence polarization, 2 h | hit rate 0.93% among 400,000 | P11473
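Compounds are added to VDR with labelled SRC2-3 coactivator peptide and held 2 h at room temperature. Inhibition of the VDR–peptide interaction is then read as a change in fluorescence polarization.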
Sfp PPTase inh – Sfp phosphopantetheinyl transferase inhibition. Potency, µM, actives largely listed as inhibitors. Q9F4F7. Biochemical Sfp PPTase activity, qHTS. hit rate 3.5% among 310,000;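 further: the enzyme is Sfp with the accession as filed and its product quenches rhodamine fluorescence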
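Reaction rates are the 30-min fluorescence difference (ex 525, em 598 nm) in wells containing 15 nM Sfp, 5 uM rhodamine-CoA and 12.5 uM BHQ-2-YbbR at pH 7.6 with 10 mM MgCl2.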
Numbers stand for hits; 0 = inactive; ? = inconclusive; - = not tested or not shown; [ ] = remark or other dose. The call rests on the fitted dose curve; in most records, active means well fitted curve in the direction sought with a large enough effect; inconclusive means small, poorly fitted or top-dose-only effect, or another doubt; inactive means no such curve, though single readings can be large; an effect the other way counts as inactive or inconclusive.

SMILES | ALOX12 inh | GRP78 ERSR act | G9a inh | VDR inh | Sfp PPTase inh
COc1cccc(-n2ccnc2SCC(=O)N2CCCc3ccccc32)c1 | 0 | 0 | ? | 0 | 0
COc1ccc(NC(=O)c2c(NC(=O)CCC(=O)O)sc(-c3ccccc3)c2C)cc1 | ? | 0 | 5.62µM | ? | 15.8µM
Cc1cc(NC(=O)Cc2ccccc2C)no1 | ? | 0 | 0 | 0 | 0
C=CCn1c(Oc2cccc(C(F)(F)F)c2)nc2c1c(=O)n(C)c(=O)n2C | 0 | - | - | - | -
CCOC(=O)C1(CCOC)CCN(Cc2ccncc2)CC1 | 0 | 0 | 50µM | 0 | 0
COc1ccc(CN2CCNC(=O)C2CC(=O)NCc2cnn(C)c2)cc1OC (stereo not drawn) | 0 | 0 | 50µM | 0 | 0
COC(=O)C(C(=O)OC)C(C[N+](=O)[O-])c1ccc(OC)c(OC)c1 (stereo not drawn) | 0 | 0 | 0 | 0 | 0
CC1CCc2[nH]c3ccc(C(=O)N(C)CC(=O)Nc4ccccc4C(F)(F)F)cc3c2C1 (stereo not drawn) | 0 | 0 | 0[2.33 µM] | 0 | -
COc1ccc(-c2nnc3ccc(SCC(=O)Nc4nccs4)nn23)cc1OC | ? | 0 | 32µM | 0 | 0
CC(Oc1ccc(F)cc1F)C(=O)NN (stereo not drawn) | 0 | - | - | - | -
N=c1c2c(-c3ccccc3)c(-c3ccccc3)n(Cc3ccco3)c2ncn1Cc1ccccc1 | 0 | 0 | 0[12.7 µM] | 0 | 22µM
Cc1cn2nnc(C(=O)NCc3ccc(OC(C)C)cc3)c2c(=O)[nH]1 | 0 | - | - | - | -
O=[N+]([O-])c1nn(-c2ccc3c(c2)OCCO3)n(O)c1=NCCC1=CCCCC1 | 0 | 0 | 20µM | 0 | 0
CN=C1C=CC(=C(c2ccc(N(C)C)cc2)c2ccc(N(C)C)cc2)C=C1 | - | 0 | ? | 39.8µM | 44.7µM
COc1cccc(CN(Cc2ccco2)C(c2ccc(F)cc2)c2nnnn2C(C)(C)C)c1 (stereo not drawn) | 0 | 0 | 50µM | 0 | 0
Cc1cccc(NC(=S)N(CCCN2CCCC2)Cc2cccn2Cc2ccc(Cl)cc2)c1 | ? | 0 | 45µM | 0 | 0
CC(C)OC(=O)c1nn2c(C(F)(F)F)cc(-c3ccc(Br)o3)nc2c1Br | ? | 0 | 35.5µM | 0 | 0
CCOC(=O)N1CCN(CC(O)c2ccccc2)CC1 (stereo not drawn) | 0 | 0 | 7.9µM | 0 | ?
COc1ccc(N2CCN(C(=O)COC(=O)CNC(=O)c3ccc(C)cc3)CC2)cc1 | 0 | 0 | 39.8µM | 0 | -
Cc1sc2ncnc(N3CCC(C(=O)Nc4ccc(Br)cc4Br)CC3)c2c1C | 0 | 0 | 40µM | ? | -
Cc1ccc(/C=N/NC(=O)Cn2nc(C)c([N+](=O)[O-])c2C)o1 | 0 | 0 | 50µM | 0 | 45µM
CCS(=O)(=O)C1=NN2C(=N)/C(=C\c3ccc(OC(=O)c4ccco4)c(OC)c3)C(=O)N=C2S1 | 0 | 0 | 32µM | ? | 0
Clc1ccc(CSc2nnc([C@@H]3CCCN3)o2)c(Cl)c1 | 0 | - | - | - | -
O=C(CCN1CCN(C(c2ccccc2)c2ccccc2)CC1)N/N=C/c1ccc(O)cc1O | ? | 0 | ? | 0 | 0
Cc1cc(C)cc(C(=O)NCCSc2c[nH]c3ccccc23)c1 | 0 | - | - | - | -
SMILES | ALOX12 inh | GRP78 ERSR act | G9a inh | VDR inh | Sfp PPTase inh
CC(C)CC(=O)N1CCN(Cc2cccc(F)c2)CC1 | ? | 0 | 0[12.7 µM] | 0 | 0
CC(=O)c1ccc(C(=O)NC2CCCN(Cc3ccccc3F)C2)cc1 (stereo not drawn) | 0 | 0 | - | 0 | 0
O=C(CSCc1ccccc1Cl)Nc1ccc(C(=O)O)cc1 | 0 | 0 | 0[0.501 µM] | 0 | 0
OC(COC1CCCCC1)CN1CCCCC1 (stereo not drawn) | 0 | 0 | 7.94µM | 0 | 0
COc1ccc(C(=O)N/C(=C\c2cc(OC)c(OC)cc2[N+](=O)[O-])C(=O)NCC(=O)O)cc1 | 0 | 0 | - | 0 | 0
C=CCNC(=S)NCc1ccccc1 | 0 | 0 | - | 0 | ?
COc1ccc(C2=Nc3cccc4cccc(c34)N2)cc1 | 0 | 0 | ? | 0 | 0
Cc1ccc(NC(=O)CCc2ncc(-c3ccccc3)o2)c(O)c1 | 0 | - | - | - | -
CCN(CC)CCn1c2c(c(SCC(=O)Nc3cccc4ccccc34)nc1=O)CCC2 | 0 | 0 | ? | 0 | -
NC(=O)[C@@H]1CCCCNc2c(F)cc([N+](=O)[O-])cc2C(=O)N[C@@H](CCCN=C(N)N)C(=O)NCC(=O)N1 | 0 | 0 | 0 | 0 | 0
COc1ccc(OC)c(C2=NS(=O)(=O)N(C)C(C(=O)Nc3cccc(C(C)=O)c3)=C2)c1 | 0 | 0 | 45µM | ? | 0
Cc1c(C(=O)N2CCCC2)c(S(=O)(=O)N2c3ccccc3CC2C)c(C)n1C (stereo not drawn) | 0 | - | - | - | -
Cc1cc(NC(=O)c2ccc(Cn3cc([N+](=O)[O-])cn3)o2)no1 | 0 | 0 | 0 | 0 | 0
COc1cc(Nc2cc3c(cn2)cc(-c2cnn(C)c2)n3Cc2ccccc2)cc(OC)c1OC | 0 | - | - | - | -
